# In ChEMBL document CHEMBL1961873, “Compounds: GSK PKIS; Assays: Nanosyn kinase panel” (2012):
# Legend:
# [1] = biological target: Sphingosine kinase 1 (Homo sapiens) (UniProt Q9NYA1); settings: at 1 µM;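 also: mean SPHK1 inhibition value reported from the GSK PKIS kinase panel screen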
# [2] = biological target: T1, Sphingosine kinase 2 (Homo sapiens) (UniProt Q9NRA0); settings: at 0.1 µM
# T1 sequence (whole entry): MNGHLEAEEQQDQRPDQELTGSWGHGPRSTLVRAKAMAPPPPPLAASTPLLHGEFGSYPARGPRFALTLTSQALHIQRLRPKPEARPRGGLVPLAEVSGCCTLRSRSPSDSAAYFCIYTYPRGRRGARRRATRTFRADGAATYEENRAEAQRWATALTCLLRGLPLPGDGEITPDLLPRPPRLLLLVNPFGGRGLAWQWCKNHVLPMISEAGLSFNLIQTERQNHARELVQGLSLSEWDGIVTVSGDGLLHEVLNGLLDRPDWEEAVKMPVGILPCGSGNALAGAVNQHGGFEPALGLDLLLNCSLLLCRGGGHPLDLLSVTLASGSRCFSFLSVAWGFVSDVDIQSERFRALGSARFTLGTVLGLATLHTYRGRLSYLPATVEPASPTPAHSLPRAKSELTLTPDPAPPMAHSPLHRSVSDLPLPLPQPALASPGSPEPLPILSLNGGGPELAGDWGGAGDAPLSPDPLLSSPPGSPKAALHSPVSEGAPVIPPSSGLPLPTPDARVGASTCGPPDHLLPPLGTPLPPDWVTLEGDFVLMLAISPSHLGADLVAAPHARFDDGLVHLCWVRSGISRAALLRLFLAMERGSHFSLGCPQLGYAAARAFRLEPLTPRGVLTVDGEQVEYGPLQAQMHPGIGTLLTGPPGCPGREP
# [3] = biological target: T1, Sphingosine kinase 2 (Homo sapiens); settings: at 1 µM
# [4] = biological target: Casein kinase II subunit alpha (Homo sapiens) (UniProt P68400); settings: at 0.1 µM
# Sequence of Casein kinase II subunit alpha (Homo sapiens) (P68400 whole entry, looked up): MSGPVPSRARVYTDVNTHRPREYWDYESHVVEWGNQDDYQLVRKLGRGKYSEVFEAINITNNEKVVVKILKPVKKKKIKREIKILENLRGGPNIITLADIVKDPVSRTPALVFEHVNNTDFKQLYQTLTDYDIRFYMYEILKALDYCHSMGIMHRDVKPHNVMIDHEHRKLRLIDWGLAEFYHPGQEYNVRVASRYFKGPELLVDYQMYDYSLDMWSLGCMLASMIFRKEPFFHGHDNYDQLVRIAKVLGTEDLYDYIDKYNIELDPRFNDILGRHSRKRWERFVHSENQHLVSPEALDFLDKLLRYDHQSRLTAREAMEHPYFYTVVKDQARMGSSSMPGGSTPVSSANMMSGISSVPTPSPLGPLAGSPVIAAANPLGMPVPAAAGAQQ
# [5] = biological target: Casein kinase II subunit alpha (Homo sapiens) (UniProt P68400); settings: at 1 µM
# [6] = biological target: T2, Inhibitor of nuclear factor kappa-B kinase subunit alpha (Homo sapiens) (UniProt O15111); settings: at 0.1 µM
# T2 sequence (whole entry): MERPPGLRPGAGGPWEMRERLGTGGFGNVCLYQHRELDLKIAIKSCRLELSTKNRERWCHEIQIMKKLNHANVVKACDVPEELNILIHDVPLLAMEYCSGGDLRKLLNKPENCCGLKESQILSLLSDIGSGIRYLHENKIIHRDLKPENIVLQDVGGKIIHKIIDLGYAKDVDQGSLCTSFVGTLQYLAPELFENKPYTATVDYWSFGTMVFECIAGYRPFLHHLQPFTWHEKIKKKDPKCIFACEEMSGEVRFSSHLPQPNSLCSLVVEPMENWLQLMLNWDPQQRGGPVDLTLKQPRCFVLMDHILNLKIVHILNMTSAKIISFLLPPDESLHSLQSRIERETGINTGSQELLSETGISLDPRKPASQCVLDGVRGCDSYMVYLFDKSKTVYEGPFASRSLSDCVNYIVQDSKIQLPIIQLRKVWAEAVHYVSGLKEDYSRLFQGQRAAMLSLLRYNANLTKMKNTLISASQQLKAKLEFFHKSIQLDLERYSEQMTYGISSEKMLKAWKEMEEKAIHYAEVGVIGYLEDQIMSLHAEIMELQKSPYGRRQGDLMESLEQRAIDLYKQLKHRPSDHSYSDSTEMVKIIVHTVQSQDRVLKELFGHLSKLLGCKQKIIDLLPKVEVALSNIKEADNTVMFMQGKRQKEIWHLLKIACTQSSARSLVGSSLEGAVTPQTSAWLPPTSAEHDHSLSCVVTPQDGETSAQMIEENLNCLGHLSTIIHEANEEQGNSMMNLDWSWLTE
# [7] = biological target: T2, Inhibitor of nuclear factor kappa-B kinase subunit alpha (Homo sapiens); settings: at 1 µM
# [8] = biological target: T3, Inhibitor of nuclear factor kappa-B kinase subunit beta (Homo sapiens) (UniProt O14920); settings: at 0.1 µM
# T3 sequence (whole entry): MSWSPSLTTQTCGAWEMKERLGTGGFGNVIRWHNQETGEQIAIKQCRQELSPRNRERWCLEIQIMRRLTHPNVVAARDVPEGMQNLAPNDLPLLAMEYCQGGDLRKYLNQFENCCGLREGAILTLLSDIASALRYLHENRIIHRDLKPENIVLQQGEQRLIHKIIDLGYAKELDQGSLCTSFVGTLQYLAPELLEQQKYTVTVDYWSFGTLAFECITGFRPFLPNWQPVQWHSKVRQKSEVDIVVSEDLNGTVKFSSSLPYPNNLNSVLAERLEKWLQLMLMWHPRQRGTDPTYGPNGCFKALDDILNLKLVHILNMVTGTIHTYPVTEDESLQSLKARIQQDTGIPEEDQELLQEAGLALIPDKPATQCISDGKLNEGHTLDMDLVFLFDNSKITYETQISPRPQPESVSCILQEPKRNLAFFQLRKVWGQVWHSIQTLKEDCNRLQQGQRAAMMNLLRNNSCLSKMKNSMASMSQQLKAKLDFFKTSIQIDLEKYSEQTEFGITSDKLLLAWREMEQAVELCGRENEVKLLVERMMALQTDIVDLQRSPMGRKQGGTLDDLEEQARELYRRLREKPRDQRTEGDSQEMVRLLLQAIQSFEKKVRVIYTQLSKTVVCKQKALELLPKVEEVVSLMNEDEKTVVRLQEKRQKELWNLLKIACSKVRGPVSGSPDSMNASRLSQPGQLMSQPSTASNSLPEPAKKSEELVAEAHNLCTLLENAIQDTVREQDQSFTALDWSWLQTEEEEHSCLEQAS
# [9] = biological target: T3, Inhibitor of nuclear factor kappa-B kinase subunit beta (Homo sapiens); settings: at 1 µM
# [10] = biological target: T4, Inhibitor of nuclear factor kappa-B kinase subunit epsilon (Homo sapiens) (UniProt Q14164); settings: at 0.1 µM
# T4 sequence (whole entry): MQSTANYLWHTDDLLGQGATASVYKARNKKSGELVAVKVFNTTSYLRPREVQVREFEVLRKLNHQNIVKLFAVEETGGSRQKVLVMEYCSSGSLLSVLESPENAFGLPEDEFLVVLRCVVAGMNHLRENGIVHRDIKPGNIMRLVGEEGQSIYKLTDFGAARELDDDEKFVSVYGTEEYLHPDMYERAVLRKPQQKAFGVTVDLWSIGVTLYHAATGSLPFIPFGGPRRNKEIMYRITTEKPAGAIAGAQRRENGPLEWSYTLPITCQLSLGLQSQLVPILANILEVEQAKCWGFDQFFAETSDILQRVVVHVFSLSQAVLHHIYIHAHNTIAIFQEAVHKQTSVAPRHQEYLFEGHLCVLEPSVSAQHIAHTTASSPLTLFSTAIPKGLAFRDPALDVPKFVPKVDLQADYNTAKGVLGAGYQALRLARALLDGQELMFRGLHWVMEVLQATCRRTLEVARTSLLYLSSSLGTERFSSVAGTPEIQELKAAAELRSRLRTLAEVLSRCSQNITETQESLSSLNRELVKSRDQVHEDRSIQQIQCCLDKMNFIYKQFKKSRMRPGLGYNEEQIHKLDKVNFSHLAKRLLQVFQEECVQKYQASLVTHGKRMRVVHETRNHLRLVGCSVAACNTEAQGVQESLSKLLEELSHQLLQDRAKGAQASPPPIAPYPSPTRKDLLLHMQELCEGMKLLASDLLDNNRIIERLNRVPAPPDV
# [11] = biological target: T4, Inhibitor of nuclear factor kappa-B kinase subunit epsilon (Homo sapiens); settings: at 1 µM
# [12] = biological target: T5, Serine/threonine-protein kinase Nek1 (Homo sapiens) (UniProt Q96PY6); settings: at 0.1 µM
# T5 sequence (whole entry): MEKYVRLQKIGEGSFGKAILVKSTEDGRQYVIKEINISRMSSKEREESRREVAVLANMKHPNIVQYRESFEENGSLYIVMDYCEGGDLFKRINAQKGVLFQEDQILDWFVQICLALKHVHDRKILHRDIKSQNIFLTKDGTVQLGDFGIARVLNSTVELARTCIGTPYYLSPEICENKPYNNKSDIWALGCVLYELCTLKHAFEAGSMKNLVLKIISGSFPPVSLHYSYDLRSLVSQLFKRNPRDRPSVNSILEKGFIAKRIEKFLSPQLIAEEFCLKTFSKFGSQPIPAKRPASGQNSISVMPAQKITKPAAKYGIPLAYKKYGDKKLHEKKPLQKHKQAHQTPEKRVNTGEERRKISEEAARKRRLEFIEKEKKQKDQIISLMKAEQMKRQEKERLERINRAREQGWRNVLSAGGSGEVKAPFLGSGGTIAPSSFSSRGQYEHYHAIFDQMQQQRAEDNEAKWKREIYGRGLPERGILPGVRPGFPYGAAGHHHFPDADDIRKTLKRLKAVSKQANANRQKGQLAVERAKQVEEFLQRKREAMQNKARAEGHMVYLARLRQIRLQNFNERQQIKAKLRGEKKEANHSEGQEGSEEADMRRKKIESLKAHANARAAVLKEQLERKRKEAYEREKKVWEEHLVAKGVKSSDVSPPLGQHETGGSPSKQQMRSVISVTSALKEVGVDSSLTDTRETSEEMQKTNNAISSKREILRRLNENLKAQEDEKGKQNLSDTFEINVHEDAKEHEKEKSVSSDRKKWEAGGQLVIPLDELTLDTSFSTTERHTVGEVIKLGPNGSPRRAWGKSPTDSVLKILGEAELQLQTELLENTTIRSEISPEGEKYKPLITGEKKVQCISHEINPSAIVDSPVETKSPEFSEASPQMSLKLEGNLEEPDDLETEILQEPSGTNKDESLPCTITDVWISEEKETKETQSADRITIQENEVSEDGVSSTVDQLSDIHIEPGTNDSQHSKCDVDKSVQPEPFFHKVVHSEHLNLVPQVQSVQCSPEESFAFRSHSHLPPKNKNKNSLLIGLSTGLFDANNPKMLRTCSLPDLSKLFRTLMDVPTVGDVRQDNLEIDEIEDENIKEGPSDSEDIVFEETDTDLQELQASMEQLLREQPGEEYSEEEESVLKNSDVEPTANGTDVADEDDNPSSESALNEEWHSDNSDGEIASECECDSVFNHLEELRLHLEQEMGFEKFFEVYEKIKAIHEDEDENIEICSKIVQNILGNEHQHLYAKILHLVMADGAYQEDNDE
# [13] = biological target: T5, Serine/threonine-protein kinase Nek1 (Homo sapiens); settings: at 1 µM
# [14] = biological target: T6, Serine/threonine-protein kinase Nek2 (Homo sapiens) (UniProt P51955); settings: at 0.1 µM
# T6 sequence (whole entry): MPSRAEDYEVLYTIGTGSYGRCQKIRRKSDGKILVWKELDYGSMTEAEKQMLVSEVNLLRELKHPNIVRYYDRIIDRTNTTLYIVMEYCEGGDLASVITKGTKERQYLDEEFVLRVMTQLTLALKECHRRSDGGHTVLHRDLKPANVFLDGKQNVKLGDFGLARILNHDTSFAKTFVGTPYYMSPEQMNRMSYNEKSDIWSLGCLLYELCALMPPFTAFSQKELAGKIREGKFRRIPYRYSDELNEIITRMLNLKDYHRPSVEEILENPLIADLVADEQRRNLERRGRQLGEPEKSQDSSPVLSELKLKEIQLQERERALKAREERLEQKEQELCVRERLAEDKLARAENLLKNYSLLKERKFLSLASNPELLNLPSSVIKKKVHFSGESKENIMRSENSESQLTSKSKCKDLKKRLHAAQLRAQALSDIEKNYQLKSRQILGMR
# [15] = biological target: T6, Serine/threonine-protein kinase Nek2 (Homo sapiens); settings: at 1 µM
# [16] = biological target: Serine/threonine-protein kinase Nek6 (Homo sapiens) (UniProt Q9HC98); settings: at 0.1 µM
# Sequence of Serine/threonine-protein kinase Nek6 (Homo sapiens) (Q9HC98 whole entry): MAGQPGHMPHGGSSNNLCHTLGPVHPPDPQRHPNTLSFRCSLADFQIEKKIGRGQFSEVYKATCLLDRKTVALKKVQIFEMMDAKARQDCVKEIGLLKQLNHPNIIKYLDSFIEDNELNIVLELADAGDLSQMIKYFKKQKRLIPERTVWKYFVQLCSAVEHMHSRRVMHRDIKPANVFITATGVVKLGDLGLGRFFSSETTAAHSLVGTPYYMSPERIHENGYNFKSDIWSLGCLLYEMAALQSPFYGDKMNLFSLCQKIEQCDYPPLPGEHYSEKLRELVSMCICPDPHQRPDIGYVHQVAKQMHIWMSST
# [17] = biological target: Serine/threonine-protein kinase Nek6 (Homo sapiens) (UniProt Q9HC98); settings: at 1 µM
# [18] = biological target: Serine/threonine-protein kinase Nek7 (Homo sapiens) (UniProt Q8TDX7); settings: at 0.1 µM
# Sequence of Serine/threonine-protein kinase Nek7 (Homo sapiens) (Q8TDX7 whole entry, looked up): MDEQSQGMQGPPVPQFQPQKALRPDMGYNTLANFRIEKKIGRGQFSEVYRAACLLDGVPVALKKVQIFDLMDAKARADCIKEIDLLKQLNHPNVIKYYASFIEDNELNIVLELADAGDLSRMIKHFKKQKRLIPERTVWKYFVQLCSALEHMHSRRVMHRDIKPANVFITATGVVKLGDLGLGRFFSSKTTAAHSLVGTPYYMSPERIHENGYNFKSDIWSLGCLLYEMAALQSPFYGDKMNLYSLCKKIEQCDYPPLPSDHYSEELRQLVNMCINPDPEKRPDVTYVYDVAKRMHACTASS
# [19] = biological target: Serine/threonine-protein kinase Nek7 (Homo sapiens) (UniProt Q8TDX7); settings: at 1 µM
# [20] = biological target: T7, Serine/threonine-protein kinase Nek9 (Homo sapiens) (UniProt Q8TD19); settings: at 0.1 µM;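 also: reported value is the mean percent inhibition of NEK9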
# T7 sequence (whole entry): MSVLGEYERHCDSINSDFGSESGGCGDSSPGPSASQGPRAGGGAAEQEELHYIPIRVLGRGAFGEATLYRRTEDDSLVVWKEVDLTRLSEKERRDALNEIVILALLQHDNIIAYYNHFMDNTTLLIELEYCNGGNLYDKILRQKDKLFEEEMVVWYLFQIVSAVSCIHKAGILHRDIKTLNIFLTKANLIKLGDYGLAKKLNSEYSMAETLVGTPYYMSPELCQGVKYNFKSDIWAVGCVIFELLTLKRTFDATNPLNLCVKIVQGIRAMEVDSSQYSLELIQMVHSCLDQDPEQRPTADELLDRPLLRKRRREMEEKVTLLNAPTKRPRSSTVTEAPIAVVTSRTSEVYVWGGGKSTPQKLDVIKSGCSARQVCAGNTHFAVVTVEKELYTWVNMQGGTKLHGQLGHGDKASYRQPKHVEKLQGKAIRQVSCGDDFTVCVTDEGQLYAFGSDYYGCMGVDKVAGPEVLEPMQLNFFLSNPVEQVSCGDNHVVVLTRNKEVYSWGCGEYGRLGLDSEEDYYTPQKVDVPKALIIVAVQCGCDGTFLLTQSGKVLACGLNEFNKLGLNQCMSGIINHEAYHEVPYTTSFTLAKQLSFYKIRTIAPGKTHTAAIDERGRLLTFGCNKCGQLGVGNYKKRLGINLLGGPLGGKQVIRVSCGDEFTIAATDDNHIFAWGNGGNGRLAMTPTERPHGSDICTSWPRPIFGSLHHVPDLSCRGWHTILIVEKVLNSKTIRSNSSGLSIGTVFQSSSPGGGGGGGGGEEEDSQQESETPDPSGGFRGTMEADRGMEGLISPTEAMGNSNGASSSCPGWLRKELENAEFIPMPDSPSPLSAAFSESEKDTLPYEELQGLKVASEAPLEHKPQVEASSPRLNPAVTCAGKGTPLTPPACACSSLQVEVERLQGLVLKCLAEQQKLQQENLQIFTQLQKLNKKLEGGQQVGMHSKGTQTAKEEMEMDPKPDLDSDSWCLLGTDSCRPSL
# Sequence of Sphingosine kinase 1 (Homo sapiens) (Q9NYA1 whole entry): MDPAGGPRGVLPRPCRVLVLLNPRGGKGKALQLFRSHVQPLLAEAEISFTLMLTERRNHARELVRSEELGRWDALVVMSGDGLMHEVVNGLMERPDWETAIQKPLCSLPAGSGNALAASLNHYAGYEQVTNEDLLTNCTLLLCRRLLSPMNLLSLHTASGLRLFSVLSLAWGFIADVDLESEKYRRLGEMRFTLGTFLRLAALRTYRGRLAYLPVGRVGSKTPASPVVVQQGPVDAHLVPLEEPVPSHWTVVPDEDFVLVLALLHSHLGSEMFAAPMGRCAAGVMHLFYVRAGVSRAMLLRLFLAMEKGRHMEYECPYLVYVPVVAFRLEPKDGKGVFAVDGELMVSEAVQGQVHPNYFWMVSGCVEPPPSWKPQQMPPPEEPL
smiles,measurement,setting,value
Nc1nc(-c2ccccn2)c(-c2ccc3ncccc3n2)s1,inhibition,[1],-3.49%
same,inhibition,[2],-0.63%
same,inhibition,[3],-3.19%
same,inhibition,[4],2.62%
same,inhibition,[5],10.1%
same,inhibition,[6],4.74%
same,inhibition,[7],9.42%
same,inhibition,[8],4.18%
same,inhibition,[9],4.54%
same,inhibition,[10],3.83%
same,inhibition,[11],5.46%
same,inhibition,[12],2.32%
same,inhibition,[13],4.91%
same,inhibition,[14],3.61%
same,inhibition,[15],2.7%
same,inhibition,[16],3.95%
same,inhibition,[17],1.16%
same,inhibition,[18],3.03%
same,inhibition,[19],2.77%
same,inhibition,[20],6.33%
